Experimental data as given in ChEMBL document CHEMBL3988442, “University of Dundee, Small-Polar-MMV Screening Library” (2021).
For part of these data: Potency and affinity values are given separately.

Experiments:
Design in all cases: scale not given: direction of the effect not stated beside the values
[1] = biological target: Protein translocase subunit SecA (Escherichia coli (strain K12)) (UniProt P10408); assay: Assay to Identify E. coli SecA ATPase Inhibitors; format: functional; details: 30 µM
[2] = biological target: T1, Ubiquitin-activating enzyme e1, putative (Leishmania donovani (strain BPK282A1)) (UniProt E9BSI1); assay: Leishmania donovani Ubiquitin Activating Enzyme (LdE1); format: functional; details: 30 µM
T1 sequence (whole entry): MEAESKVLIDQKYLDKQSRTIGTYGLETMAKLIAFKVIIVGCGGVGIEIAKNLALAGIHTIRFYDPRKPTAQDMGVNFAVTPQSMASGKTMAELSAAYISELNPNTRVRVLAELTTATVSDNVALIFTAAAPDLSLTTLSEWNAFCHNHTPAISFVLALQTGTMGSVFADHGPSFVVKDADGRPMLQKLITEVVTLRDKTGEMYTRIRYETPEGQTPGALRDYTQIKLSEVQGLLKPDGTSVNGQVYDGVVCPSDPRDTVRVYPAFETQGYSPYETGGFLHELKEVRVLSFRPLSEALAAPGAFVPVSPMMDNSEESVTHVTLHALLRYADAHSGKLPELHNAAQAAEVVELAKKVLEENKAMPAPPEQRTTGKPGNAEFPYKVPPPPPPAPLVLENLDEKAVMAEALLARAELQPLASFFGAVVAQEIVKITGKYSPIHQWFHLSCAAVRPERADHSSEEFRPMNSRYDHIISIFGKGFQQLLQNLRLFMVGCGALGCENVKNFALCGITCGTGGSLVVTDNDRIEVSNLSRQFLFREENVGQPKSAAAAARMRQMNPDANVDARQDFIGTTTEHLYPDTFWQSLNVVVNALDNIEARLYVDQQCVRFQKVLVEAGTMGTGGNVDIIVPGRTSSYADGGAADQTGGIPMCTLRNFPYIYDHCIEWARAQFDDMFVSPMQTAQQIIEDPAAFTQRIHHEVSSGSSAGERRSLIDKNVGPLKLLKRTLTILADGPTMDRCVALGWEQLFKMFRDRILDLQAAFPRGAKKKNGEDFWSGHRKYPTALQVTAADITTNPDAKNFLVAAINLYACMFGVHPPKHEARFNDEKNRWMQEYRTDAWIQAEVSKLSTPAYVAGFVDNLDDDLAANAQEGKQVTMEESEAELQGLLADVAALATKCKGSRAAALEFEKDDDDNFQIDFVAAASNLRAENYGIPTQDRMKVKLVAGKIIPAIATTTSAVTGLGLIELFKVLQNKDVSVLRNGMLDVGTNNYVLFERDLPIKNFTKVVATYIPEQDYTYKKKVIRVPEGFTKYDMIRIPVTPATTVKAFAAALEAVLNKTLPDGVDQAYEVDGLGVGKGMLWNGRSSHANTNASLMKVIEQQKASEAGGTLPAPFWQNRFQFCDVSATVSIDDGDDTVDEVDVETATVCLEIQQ

[3] = biological target: Sialic acid-binding Ig-like lectin 9 (Homo sapiens) (UniProt Q9Y336); assay: Hs-Siglec9 ALPHAscreen SOP 20170721; details: 10 µM
Trypanosoma cruzi = assay: Trypanosoma cruzi phosphomannomutase and mannose-1-phosphate guanylyltransferase assay; format: functional; details: 10 µM
[4] = biological target: T2, Arginase-2, mitochondrial (Homo sapiens) (UniProt P78540); assay: in vitro enzyme assay to detect the production of urea directly proportional to the activity of Arginase II; format: functional; details: 33.3 µM; also: in the data most compounds retested in dose-response had high values
T2 sequence (whole entry): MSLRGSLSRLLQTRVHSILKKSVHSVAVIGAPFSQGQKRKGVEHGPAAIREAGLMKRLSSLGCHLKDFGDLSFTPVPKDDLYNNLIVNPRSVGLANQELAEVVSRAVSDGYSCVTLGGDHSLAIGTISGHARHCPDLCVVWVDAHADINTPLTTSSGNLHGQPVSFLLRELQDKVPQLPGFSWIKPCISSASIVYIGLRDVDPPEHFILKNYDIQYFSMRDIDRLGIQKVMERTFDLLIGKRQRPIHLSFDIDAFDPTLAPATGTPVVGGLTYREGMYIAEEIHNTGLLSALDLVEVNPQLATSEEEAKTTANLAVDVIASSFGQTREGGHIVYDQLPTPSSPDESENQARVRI

[5] = biological target: T3, Proteasome subunit beta (Trypanosoma cruzi) (UniProt O96673); assay: Trypanosoma cruzi proteasome chymotrypsin-like activity (TcProtChymo) assay.; also: in the data most compounds retested in dose-response had high values; format: functional; details: 9.37 µM
T3 sequence (whole entry): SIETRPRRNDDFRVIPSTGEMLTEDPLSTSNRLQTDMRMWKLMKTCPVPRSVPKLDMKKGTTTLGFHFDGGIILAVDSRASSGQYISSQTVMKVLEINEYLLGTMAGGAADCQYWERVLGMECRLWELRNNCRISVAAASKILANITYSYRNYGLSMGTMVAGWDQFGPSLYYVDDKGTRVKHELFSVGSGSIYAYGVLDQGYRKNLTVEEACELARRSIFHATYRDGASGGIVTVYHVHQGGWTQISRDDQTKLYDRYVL

Homo sapiens = species on record: Homo sapiens; assay: To identify inhibition of the IFN signalling (Jak-Stat) pathway via expression of an eGFP reporter gene under the control of an IFN-stimulated response element (ISRE) containing MxA promoter.; format: functional; details: 30 µM
[6] = biological target: T4, Tyrosyl-tRNA synthetase, putative (Trypanosoma cruzi (strain CL Brener)) (UniProt Q4DSP6); assay: Trypanosoma cruzi tyrosyl tRNA synthetase (TcYRS) _High Tyrosine SOP; format: functional; details: 30 µM; also: in the data most compounds retested in dose-response had high values
T4 sequence (whole entry): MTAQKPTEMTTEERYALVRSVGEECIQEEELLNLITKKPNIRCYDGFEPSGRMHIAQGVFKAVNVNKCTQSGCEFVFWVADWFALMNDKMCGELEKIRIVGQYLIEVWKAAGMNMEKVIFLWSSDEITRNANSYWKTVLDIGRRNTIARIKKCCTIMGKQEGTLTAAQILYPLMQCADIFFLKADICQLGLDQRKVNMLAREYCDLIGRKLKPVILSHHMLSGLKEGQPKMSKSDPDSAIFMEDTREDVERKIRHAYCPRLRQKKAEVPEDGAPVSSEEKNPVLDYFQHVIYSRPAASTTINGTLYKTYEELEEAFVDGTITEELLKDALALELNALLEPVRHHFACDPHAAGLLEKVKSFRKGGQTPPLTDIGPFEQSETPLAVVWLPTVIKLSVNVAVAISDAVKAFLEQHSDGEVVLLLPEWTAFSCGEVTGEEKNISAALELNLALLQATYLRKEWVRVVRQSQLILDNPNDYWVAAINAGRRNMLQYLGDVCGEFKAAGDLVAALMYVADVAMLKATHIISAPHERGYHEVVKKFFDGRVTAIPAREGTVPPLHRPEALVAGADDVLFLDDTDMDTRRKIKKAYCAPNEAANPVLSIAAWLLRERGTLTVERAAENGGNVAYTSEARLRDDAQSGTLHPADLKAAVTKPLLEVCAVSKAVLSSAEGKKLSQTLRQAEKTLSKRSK

[7] = biological target: T4, Tyrosyl-tRNA synthetase, putative (Trypanosoma cruzi (strain CL Brener)); assay: Trypanosoma cruzi tyrosyl tRNA synthetase (TcYRS) SOP; format: functional; details: 30 µM
[8] = biological target: Chromo domain-containing protein 1 (Saccharomyces cerevisiae (strain ATCC 204508 / S288c) (Baker's yeast)) (UniProt P32657); assay: ScCHD-1 Enzyme Inhibition Assay; format: functional; details: 30 µM; also: in the data most compounds retested in dose-response had high values
Sequence of Chromo domain-containing protein 1 (Saccharomyces cerevisiae (strain ATCC 204508 / S288c) (Baker's yeast)) (P32657 whole entry, the tested form may be a part): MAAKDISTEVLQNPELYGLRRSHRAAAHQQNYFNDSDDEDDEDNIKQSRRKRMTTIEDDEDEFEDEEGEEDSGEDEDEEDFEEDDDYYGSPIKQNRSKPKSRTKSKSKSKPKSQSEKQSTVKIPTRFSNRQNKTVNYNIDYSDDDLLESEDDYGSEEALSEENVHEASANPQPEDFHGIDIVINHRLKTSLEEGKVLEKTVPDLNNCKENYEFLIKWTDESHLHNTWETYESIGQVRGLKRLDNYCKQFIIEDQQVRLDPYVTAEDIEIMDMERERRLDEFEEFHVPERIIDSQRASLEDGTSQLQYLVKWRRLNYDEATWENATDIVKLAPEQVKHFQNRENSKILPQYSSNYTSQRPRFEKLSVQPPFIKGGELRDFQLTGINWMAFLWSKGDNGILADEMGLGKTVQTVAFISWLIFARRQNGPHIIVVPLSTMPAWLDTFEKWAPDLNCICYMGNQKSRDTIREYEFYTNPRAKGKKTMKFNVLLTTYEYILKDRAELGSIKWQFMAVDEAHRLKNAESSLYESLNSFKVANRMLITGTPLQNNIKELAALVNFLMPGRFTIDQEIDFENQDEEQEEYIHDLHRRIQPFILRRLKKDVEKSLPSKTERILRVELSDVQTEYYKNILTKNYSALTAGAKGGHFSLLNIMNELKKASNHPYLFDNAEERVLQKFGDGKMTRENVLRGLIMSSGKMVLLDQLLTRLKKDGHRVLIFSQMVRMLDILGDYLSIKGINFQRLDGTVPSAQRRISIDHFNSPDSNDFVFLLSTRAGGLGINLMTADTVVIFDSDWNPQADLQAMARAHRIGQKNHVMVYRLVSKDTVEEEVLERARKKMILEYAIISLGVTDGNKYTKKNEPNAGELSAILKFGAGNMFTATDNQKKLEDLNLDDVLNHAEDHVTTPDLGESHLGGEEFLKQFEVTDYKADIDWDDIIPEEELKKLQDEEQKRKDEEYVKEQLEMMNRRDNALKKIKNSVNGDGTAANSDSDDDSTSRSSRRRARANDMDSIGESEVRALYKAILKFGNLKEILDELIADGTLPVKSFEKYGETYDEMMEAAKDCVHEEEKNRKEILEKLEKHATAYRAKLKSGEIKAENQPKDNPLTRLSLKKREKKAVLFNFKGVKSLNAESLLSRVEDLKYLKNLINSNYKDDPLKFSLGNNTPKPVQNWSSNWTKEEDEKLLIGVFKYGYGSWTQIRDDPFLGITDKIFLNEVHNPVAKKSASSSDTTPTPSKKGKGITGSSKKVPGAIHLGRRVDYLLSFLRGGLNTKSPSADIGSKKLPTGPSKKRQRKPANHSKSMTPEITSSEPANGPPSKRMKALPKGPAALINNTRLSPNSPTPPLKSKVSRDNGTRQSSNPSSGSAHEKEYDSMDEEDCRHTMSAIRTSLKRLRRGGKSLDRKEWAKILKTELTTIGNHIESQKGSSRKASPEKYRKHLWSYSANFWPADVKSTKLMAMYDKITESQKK

Sequence of Protein translocase subunit SecA (Escherichia coli (strain K12)) (P10408 whole entry): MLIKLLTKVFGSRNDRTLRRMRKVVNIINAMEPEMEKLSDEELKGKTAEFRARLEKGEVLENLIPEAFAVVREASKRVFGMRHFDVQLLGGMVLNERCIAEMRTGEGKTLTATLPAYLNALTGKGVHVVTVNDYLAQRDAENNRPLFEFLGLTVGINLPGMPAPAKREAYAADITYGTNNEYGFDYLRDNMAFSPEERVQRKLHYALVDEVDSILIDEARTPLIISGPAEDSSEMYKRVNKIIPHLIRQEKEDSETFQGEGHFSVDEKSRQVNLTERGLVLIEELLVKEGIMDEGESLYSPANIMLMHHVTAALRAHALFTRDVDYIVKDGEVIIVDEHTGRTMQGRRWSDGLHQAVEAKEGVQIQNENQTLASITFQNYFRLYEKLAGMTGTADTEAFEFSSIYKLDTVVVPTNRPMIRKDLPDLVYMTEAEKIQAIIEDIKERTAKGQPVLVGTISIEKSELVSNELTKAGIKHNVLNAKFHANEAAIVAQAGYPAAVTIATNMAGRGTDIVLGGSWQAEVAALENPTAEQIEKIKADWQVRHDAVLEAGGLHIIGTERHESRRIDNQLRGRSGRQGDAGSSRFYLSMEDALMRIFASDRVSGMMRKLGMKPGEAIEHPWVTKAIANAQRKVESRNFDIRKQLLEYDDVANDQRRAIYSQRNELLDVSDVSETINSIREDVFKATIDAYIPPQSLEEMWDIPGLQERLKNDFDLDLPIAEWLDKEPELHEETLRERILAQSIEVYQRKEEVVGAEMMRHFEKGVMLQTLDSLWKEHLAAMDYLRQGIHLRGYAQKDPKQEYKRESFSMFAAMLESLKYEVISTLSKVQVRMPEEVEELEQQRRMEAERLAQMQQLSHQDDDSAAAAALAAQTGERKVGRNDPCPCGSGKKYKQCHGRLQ
Sequence of Sialic acid-binding Ig-like lectin 9 (Homo sapiens) (Q9Y336 whole entry): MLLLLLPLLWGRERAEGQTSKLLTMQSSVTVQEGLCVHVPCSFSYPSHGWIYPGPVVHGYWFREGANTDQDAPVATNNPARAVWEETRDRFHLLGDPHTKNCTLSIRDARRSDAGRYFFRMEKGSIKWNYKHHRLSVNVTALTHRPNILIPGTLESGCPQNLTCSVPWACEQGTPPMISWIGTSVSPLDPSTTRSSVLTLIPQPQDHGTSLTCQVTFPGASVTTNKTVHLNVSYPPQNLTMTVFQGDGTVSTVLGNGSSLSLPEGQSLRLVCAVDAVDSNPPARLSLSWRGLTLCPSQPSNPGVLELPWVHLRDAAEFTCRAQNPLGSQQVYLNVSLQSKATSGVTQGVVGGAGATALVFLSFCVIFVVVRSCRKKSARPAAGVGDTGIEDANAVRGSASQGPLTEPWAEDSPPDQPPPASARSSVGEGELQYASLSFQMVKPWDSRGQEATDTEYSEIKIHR

CC(=O)N1C[C@@H](c2ccsc2)[C@@H]2CN(Cc3cccc(Cl)c3)CC[C@@H]21
Percent Effect [1]: -3.63%
Percent Effect [2]: 9.33%
Percent Effect [3]: 5.9%
Percent Effect (Trypanosoma cruzi): -1.97%
Percent Effect [4]: 7.08%
Percent Effect [5]: 6.9%
Percent Effect (Homo sapiens): 56.9%
Percent Effect [6]: 9.52%
Percent Effect [7]: 20%
Percent Effect [8]: -24.3%

CC(C)CCCNC(=O)Nc1ccc(F)c(C(N)=O)c1
Percent Effect [1]: -0.324%
Percent Effect [2]: 23.4%
Percent Effect [3]: 0.112%
Percent Effect (Trypanosoma cruzi): 2.61%
Percent Effect [4]: -6.76%
Percent Effect [5]: 12.3%
Percent Effect (Homo sapiens): 14.9%
Percent Effect [6]: 6.86%
Percent Effect [7]: 30.6%
Percent Effect [8]: -10.9%

Cn1ccc(C(=O)NCc2ccc(N3CCCC3)nc2)cc1=O
Percent Effect [1]: -3.18%
Percent Effect [2]: 8%
Percent Effect [3]: 10.6%
Percent Effect (Trypanosoma cruzi): 1%
Percent Effect [4]: 0%
Percent Effect [5]: 5.85%
Percent Effect (Homo sapiens): 21.7%
Percent Effect [6]: 3.68%
Percent Effect [7]: 5.13%
Percent Effect [8]: -7.64%

Cc1ccc(CN(C)CC(=O)NC2(C)CCS(=O)(=O)C2)cc1 (stereo not given)
Percent Effect [1]: -0.346%
Percent Effect [2]: 8%
Percent Effect [3]: -1.85%
Percent Effect (Trypanosoma cruzi): -2.81%
Percent Effect [4]: -1.77%
Percent Effect [5]: 7.89%
Percent Effect (Homo sapiens): 21.9%
Percent Effect [6]: 10%
Percent Effect [7]: 15.4%
Percent Effect [8]: -11.2%

COCCN1C(=O)CCC12CCN(C(=O)CC1CC1)CC2
Percent Effect [1]: -0.652%
Percent Effect [2]: -1.3%
Percent Effect [3]: 0.0799%
Percent Effect (Trypanosoma cruzi): -0.938%
Percent Effect [4]: 2.28%
Percent Effect [5]: 5.75%
Percent Effect (Homo sapiens): 11.8%
Percent Effect [6]: -0.966%
Percent Effect [7]: -15%
Percent Effect [8]: 0.945%

COc1cccc(S(=O)(=O)N2CCC(O)(CN(C)C)C2)c1 (stereo not given)
Percent Effect [1]: -2.81%
Percent Effect [2]: 4%
Percent Effect [3]: -1.76%
Percent Effect (Trypanosoma cruzi): -3.35%
Percent Effect [4]: 4.42%
Percent Effect [5]: 9.2%
Percent Effect (Homo sapiens): -4%
Percent Effect [6]: 1.06%
Percent Effect [7]: 7.5%
Percent Effect [8]: -23.8%

COC(=O)COc1nc(CC(C)C)c2c(c1C#N)CCCC2
Percent Effect [1]: -4.25%
Percent Effect [2]: 2.7%
Percent Effect [3]: -5.64%
Percent Effect (Trypanosoma cruzi): -7.86%
Percent Effect [4]: -5.94%
Percent Effect [5]: 10.6%
Percent Effect (Homo sapiens): 38.2%
Percent Effect [6]: -2.66%
Percent Effect [7]: 4.88%
Percent Effect [8]: -4.12%

Cc1ccccc1N1CCN(C(=O)c2ccc[nH]2)C(C)C1 (stereo not given)
Percent Effect [1]: -7.84%
Percent Effect [2]: 2.7%
Percent Effect [3]: 33.4%
Percent Effect (Trypanosoma cruzi): 5.92%
Percent Effect [4]: -2.45%
Percent Effect [5]: 9.25%
Percent Effect (Homo sapiens): 27.5%
Percent Effect [6]: 1.6%
Percent Effect [7]: 9.76%
Percent Effect [8]: -1.74%

Cc1occc1C(=O)NCc1ccc(N2CCCC(C(N)=O)C2)cc1 (stereo not given)
Percent Effect [1]: -2.46%
Percent Effect [2]: 8%
Percent Effect [3]: -3.46%
Percent Effect (Trypanosoma cruzi): -3.61%
Percent Effect [4]: 10.6%
Percent Effect [5]: 13%
Percent Effect (Homo sapiens): 16.5%
Percent Effect [6]: 2.63%
Percent Effect [7]: 7.69%
Percent Effect [8]: -9.94%

Cc1noc(C)c1C(=O)NCc1ccc(N2CCOC(C)C2)nc1 (stereo not given)
Percent Effect [1]: -2.58%
Percent Effect [2]: 21.3%
Percent Effect [3]: -1.63%
Percent Effect (Trypanosoma cruzi): -0.402%
Percent Effect [4]: -0.887%
Percent Effect [5]: 12.5%
Percent Effect (Homo sapiens): 9.59%
Percent Effect [6]: 2.63%
Percent Effect [7]: 15.4%
Percent Effect [8]: -13.6%

COc1cc(C(=O)N2CCCS2(=O)=O)ccc1C
Percent Effect [1]: -4.9%
Percent Effect [2]: -2.67%
Percent Effect [3]: -1.38%
Percent Effect (Trypanosoma cruzi): 4.82%
Percent Effect [4]: -3.99%
Percent Effect [5]: 14.7%
Percent Effect (Homo sapiens): 1.35%
Percent Effect [6]: 4.74%
Percent Effect [7]: 10.3%
Percent Effect [8]: -8.07%

CS(=O)(=O)NCC1CCCN(C(=O)c2cc3ccccc3o2)C1 (stereo not given)
Percent Effect [1]: -0.17%
Percent Effect [2]: 28.6%
Percent Effect [3]: 3.25%
Percent Effect (Trypanosoma cruzi): 3.36%
Percent Effect [4]: -9.22%
Percent Effect [5]: 15.1%
Percent Effect (Homo sapiens): 11.5%
Percent Effect [6]: 5.88%
Percent Effect [7]: 23.5%
Percent Effect [8]: -10.2%
